Compound activity from PubChem.
Sampled rows, rich in hits. Any-hit rate of the full collection: about 3.2%.
PG9 binder: binds the HIV-1 gp120 antibody PG9; inhibition, % at 6.7 µM; actives 0.43% (n = 360,000); AID 624416; TR-FRET gp120-PG9 antibody binding; in the data active means inhibition above about 8.5%
MsrA act: activates bovine MsrA enzyme | activation, % at 10.6 µM | purified bovine MsrA, absorbance read-out | actives 0.3% (n = 360,000); in the data active means activation above about 7.5%
MsrA inhibitor: inhibits bovine methionine sulfoxide reductase A. AID 651718. inhibition, % at 15.5 µM. actives 0.75% (n = 360,000). purified bovine MsrA, absorbance read-out; in the data active means inhibition above about 4.5%
rCAG RNA binder: r(CAG) repeat RNA binding | AID 651821 | inhibition, % at 3 µM | TO-PRO-1 dye displacement fluorescence | actives 1.3% (n = 370,000);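 active means inhibition above the plate cutoff, the mean of all test compounds on that plate plus 3 SD, cut at about 35% in these data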;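 further: higher means more dye released from RNA so lower well fluorescence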
sPLA2-III inh: Blocks human group III sPLA2 activity. inhibition, % at 12.2 µM. Q9NZ20. actives 0.56% (n = 370,000). QFRET BODIPY PC-A2 liposome hydrolysis, fluorescence;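 active means inhibition above mean plus 3 SD of compounds lying within the high and low control bounds, cut at about 19% in these data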
Target sequence (Q9NZ20 whole entry, looked up): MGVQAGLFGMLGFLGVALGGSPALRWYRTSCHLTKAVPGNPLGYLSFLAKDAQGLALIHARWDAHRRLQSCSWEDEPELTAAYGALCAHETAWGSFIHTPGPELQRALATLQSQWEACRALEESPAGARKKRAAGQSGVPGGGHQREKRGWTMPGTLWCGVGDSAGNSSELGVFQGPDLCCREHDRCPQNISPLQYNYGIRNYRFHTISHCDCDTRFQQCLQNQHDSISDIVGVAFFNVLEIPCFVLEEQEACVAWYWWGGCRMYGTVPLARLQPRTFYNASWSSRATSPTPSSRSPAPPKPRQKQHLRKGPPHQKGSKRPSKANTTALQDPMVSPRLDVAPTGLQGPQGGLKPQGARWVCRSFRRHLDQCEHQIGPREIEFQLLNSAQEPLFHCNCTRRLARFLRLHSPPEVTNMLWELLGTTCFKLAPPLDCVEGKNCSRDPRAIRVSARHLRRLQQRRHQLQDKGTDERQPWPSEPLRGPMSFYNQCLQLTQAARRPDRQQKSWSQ
rCAG binder conf: r(CAG) RNA repeat binding, confirmation | shares compounds with rCAG RNA binder | TO-PRO-1 dye displacement fluorescence | inhibition, % at 3 µM | actives 70% (n = 4,300) | AID 652065;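 active means inhibition above a per-plate cutoff, the mean inhibition of sample wells plus 3 SD, cut at about 35% in these data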;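 further: loss of TO-PRO-1 fluorescence as compound displaces dye from 1x1 AA loop RNA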
DNA CAG counter: disrupts DNA CAG TO-PRO-1 complex, flagging rCAG hits | shares compounds with rCAG RNA binder | d(CAG) DNA oligo TO-PRO-1 dye displacement, fluorescence | inhibition, % at 3 µM | actives 94% (n = 4,300) | AID 652068;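 active means inhibition above its plate's cutoff, the mean test-well inhibition plus 3 SD, cut at about 4.8% in these data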;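 further: hits displace the dye from DNA and so lower well fluorescence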
DNA CAG DR: counter-screen for rCAG binders: inhibitors of DNA CAG TO-PRO-1 complex | shares compounds with rCAG RNA binder | DNA CAG/GTC duplex TO-PRO-1 dye displacement fluorescence | IC50, µM | actives 20% (n = 250) | AID 686960; in the data active means IC50 below about 10 µM
A number is an active result.

Screening CCOc1ccc(C=NNc2ccc(S(=O)(=O)Nc3ccccc3C(=O)O)cc2[N+](=O)[O-])cc1OC returned MsrA act inactive.
`COc1ccc2ccccc2c1C=Nn1c(-c2n[nH]c3c2CCC3)n[nH]c1=S` gave rCAG RNA binder 48, sPLA2-III inh inactive, rCAG binder conf 49 and DNA CAG counter 18.
Screening O=C(/C=C/c1ccco1)Nc1ccccn1 returned PG9 binder inactive, MsrA act inactive, MsrA inhibitor inactive, rCAG RNA binder inactive and sPLA2-III inh inactive.
N#CC(C#N)=C(Nc1ccc(F)cc1)SCc1cccc(Br)c1 was read as PG9 binder inactive, MsrA act inactive, MsrA inhibitor inactive, rCAG RNA binder 47, sPLA2-III inh inactive, rCAG binder conf 51, DNA CAG counter 16 and DNA CAG DR inactive.
For O=C(CCN1C(=O)/C(=C/c2ccc3c(c2)OCO3)SC1=S)Nc1cccc(C(=O)O)c1 the results were PG9 binder inactive, MsrA act inactive, MsrA inhibitor inactive, rCAG RNA binder inactive and sPLA2-III inh inactive.
CO[C@H]1/C=C/O[C@@]2(C)Oc3c(C)c(O)c4c(O)c(c(C=NN5CCN(C)CC5)c(O)c4c3C2=O)NC(=O)/C(C)=C\C=C\[C@H](C)[C@H](O)[C@@H](C)[C@@H](O)[C@@H](C)[C@H](OC(C)=O)[C@@H]1C was read as PG9 binder inactive, MsrA act inactive, MsrA inhibitor inactive, rCAG RNA binder 82.6, sPLA2-III inh inactive, rCAG binder conf 73.8 and DNA CAG counter 43.9.
COc1cccc([C@@H]2CC=C(C(=O)O)[C@H](c3ccc(Cl)cc3)N2S(=O)(=O)c2ccc(C)cc2)c1 was read as PG9 binder inactive, MsrA act inactive, MsrA inhibitor inactive, rCAG RNA binder 64, sPLA2-III inh inactive, rCAG binder conf 62 and DNA CAG counter 23.
For CC[C@@H](CCC(=O)N(c1ccccc1)c1ccccc1)c1ccc(C)cc1 the results were rCAG RNA binder inactive and sPLA2-III inh inactive.
COC(=O)[C@]12C[C@H](CC(=O)N3CCCC3)C(=O)N(CCC3=CCCCC3)C1=C[C@H](C(C)C)O[C@@H]2C1CC1 was read as rCAG RNA binder inactive and sPLA2-III inh inactive.
For COc1ccc(S(=O)(=O)CC(=O)c2cc3cccc(C)c3oc2=O)cc1 the results were MsrA act inactive.
Screening CCN1C(=O)/C(=C2\SC(=S)N(NC(=O)c3ccccc3O)C2=O)c2ccccc21 returned PG9 binder inactive, MsrA act inactive, MsrA inhibitor inactive, rCAG RNA binder 77, sPLA2-III inh inactive, rCAG binder conf 86 and DNA CAG counter 58.
CC(/C=C/c1ccco1)=N\NC(=O)c1cc(Cl)ccc1O was read as PG9 binder inactive, MsrA act inactive, MsrA inhibitor inactive, rCAG RNA binder 49, sPLA2-III inh inactive, rCAG binder conf 37 and DNA CAG counter 16.
`CC(C)C(Nc1ncnc2c1oc1ccccc12)C(=O)O` (centres undefined) gave PG9 binder inactive, MsrA act inactive, MsrA inhibitor inactive, rCAG RNA binder inactive and sPLA2-III inh inactive.
Screening Nc1c(C=C2C=CC(=O)C=C2)c(=O)nc2sc(CC(=O)N3CCCCC3)nn12 returned PG9 binder inactive, MsrA act inactive, MsrA inhibitor inactive, rCAG RNA binder inactive and sPLA2-III inh inactive.
`O=C(OC12CCCN(C1)/C(=C/c1ccc(Cl)cc1)C2)C1CCCC1` (centres undefined) gave rCAG RNA binder inactive and sPLA2-III inh inactive.
For N#Cc1ccccc1CSc1nnc(-c2ccncc2)o1 the results were MsrA act inactive.
Screening Cc1ccc(-c2csc(NC(=O)c3ccc(C)o3)n2)cc1 returned PG9 binder inactive, MsrA act inactive, MsrA inhibitor inactive, rCAG RNA binder inactive and sPLA2-III inh inactive.
Screening CCN1C(=O)/C(=C2\SC(=S)N(c3c(C)n(C)n(-c4ccccc4)c3=O)C2=O)c2ccccc21 returned PG9 binder inactive, MsrA act inactive, MsrA inhibitor inactive, rCAG RNA binder inactive and sPLA2-III inh inactive.
For CC1(C(=O)NS(=O)(=O)c2ccc3c(c2)CCO3)CCN1C(=O)C1(c2ccc(Cl)cc2)CCC1 (centres undefined) the results were PG9 binder inactive, MsrA act inactive, MsrA inhibitor inactive, rCAG RNA binder 35.7, sPLA2-III inh inactive, rCAG binder conf inactive and DNA CAG counter inactive.
O=C(Nc1c(C(=O)O)[nH]c2ccc(F)cc12)c1cccc(C(F)(F)F)c1 was read as PG9 binder inactive, MsrA act inactive, MsrA inhibitor inactive, rCAG RNA binder 63, sPLA2-III inh inactive, rCAG binder conf 39 and DNA CAG counter 8.8.
COC(=O)[C@]12C[C@H](CC(=O)N3CCCC3)C(=O)N(CCc3ccc(OC)c(OC)c3)C1=C[C@H](COCc1ccccc1)O[C@@H]2C was read as rCAG RNA binder inactive and sPLA2-III inh inactive.
Screening COc1ccc([C@@H]2CC=C(C(=O)O)[C@H](c3ccc(Cl)cc3)N2S(=O)(=O)c2ccc(C)cc2)cc1OC returned PG9 binder inactive, MsrA act inactive, MsrA inhibitor inactive, rCAG RNA binder 57, sPLA2-III inh inactive, rCAG binder conf inactive and DNA CAG counter 9.3.
Screening CCCCCCCCCCCCN1[C@@H](CC(C)=O)c2cc(C(F)(F)F)ccc2S1(=O)=O returned PG9 binder inactive, MsrA act inactive, MsrA inhibitor inactive, rCAG RNA binder inactive and sPLA2-III inh inactive.
For Oc1ccc(Nc2ccc3ccccc3c2)cc1 the results were PG9 binder inactive, MsrA act inactive, MsrA inhibitor inactive, rCAG RNA binder inactive and sPLA2-III inh inactive.
Cc1cc(NS(=O)(=O)c2ccc(NC(=O)/C=C/c3c(F)cccc3Cl)cc2)no1 was read as PG9 binder inactive, MsrA act inactive, MsrA inhibitor inactive, rCAG RNA binder 63, sPLA2-III inh inactive, rCAG binder conf 51 and DNA CAG counter 19.
For COCCCNc1nc2ccccc2nc1NS(=O)(=O)c1cc(Cl)ccc1Cl the results were PG9 binder inactive, MsrA act inactive, MsrA inhibitor inactive, rCAG RNA binder 50, sPLA2-III inh inactive, rCAG binder conf 48 and DNA CAG counter 15.
CC1(C(=O)NS(=O)(=O)Cc2ccccc2)CCN1C(=O)C1(c2ccc(Cl)cc2)CCC1 (centres undefined) was read as PG9 binder inactive, MsrA act inactive, MsrA inhibitor inactive, rCAG RNA binder 40.9, sPLA2-III inh inactive, rCAG binder conf inactive and DNA CAG counter 6.7.
For O=S(=O)(Nc1ccc(-c2nc3cccnc3s2)cc1)c1ccc(Cl)s1 the results were PG9 binder inactive, MsrA act inactive, MsrA inhibitor inactive, rCAG RNA binder 66, sPLA2-III inh inactive, rCAG binder conf 71, DNA CAG counter 32 and DNA CAG DR inactive.
